According to PubChem BioAssay AID743287 (Broad Institute, 2014):
Several values for one entry are separate records, joined by “and”; a condition that tells them apart may be missing. Equal entries are not always repeated. About 2,300 (0.62%) of roughly 370,000 compounds were called active. Shown is part of a subset that was picked to be rich in actives. Unmarked numbers belong to inactive results.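 Rule for the calls: active = lowest replicate activation of at least 40%, so every replicate reaches that level; inactive = the rest.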

assay: primary screen for activators of insulin secretion dependent on glucose, INS-1E cells, GLuc reporter luminescence (AID 743287); conditions: INS-1E GLuc reporter insulin secretion, 2-3 h, at 16.6 µM, active compounds read high;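 note: 0% = median of neutral control wells and 100% = median of IBMX positive control wells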

Row | Compound | activation
1 | COc1ccc(NC(=O)Nc2cccc3c2O[C@H](CN(C)Cc2ccc(Cl)c(Cl)c2)[C@H](C)CN([C@@H](C)CO)C3=O)cc1 | -19%
2 | CC(=O)c1cccc(-c2cnc3c(NC=O)cc(-c4ccc(N5CCN(C)CC5)cc4)cn23)c1 | 9.93%
3 | CNC[C@@H]1Oc2ccc(NC(C)=O)cc2CC(=O)N(C)C[C@@H]1C | 3.12%
4 | C/C(=N/NC(=O)CSc1ccccn1)c1ccc([N+](=O)[O-])cc1 | 3.45%
5 | COc1ccc2oc(=O)c(C(=O)NCc3ccccn3)cc2c1 | 70.8% (active)
6 | C[C@H]1CCCCO[C@@H](CN(C)Cc2ccc3c(c2)OCO3)[C@@H](C)CN([C@@H](C)CO)C(=O)c2cc(NS(=O)(=O)c3ccc(F)cc3)ccc2O1 | -26%
7 | CCn1c(SCC(=O)Nc2ccc3c(c2)OCCO3)nnc1C(C)C | 13.3%
8 | CC(C)NC(=O)Nc1ccc2c(c1)C(=O)N(C)[C@H]1CC[C@H](CC(=O)NCC3CCCCC3)O[C@@H]1CO2 | 5.93%
9 | COc1ccc2c3c(n(C)c2c1)[C@H](CO)N(Cc1ccccc1Cl)CC31CN(C(=O)CN(C)C)C1 | 11.4%
10 | NC(Cc1ccc(F)cc1)c1csc(Nc2nncc3ccccc23)n1 (centres undefined) | -32.2%
11 | Nc1[nH]c(C(=O)c2ccccc2)c(-c2ccc(Br)cc2)c1C(=O)NC1CC1 | 2.55%
12 | CNC[C@H]1Oc2ccc(NS(=O)(=O)c3ccccc3)cc2CC(=O)N([C@H](C)CO)C[C@@H]1C | 3.16%
13 | C[C@@H]1CN([C@H](C)CO)C(=O)Cc2cc(NC(=O)Nc3ccc(C(F)(F)F)cc3)ccc2O[C@@H]1CN(C)S(=O)(=O)c1ccccc1 | 7.64%
14 | C[C@H](CO)N1C[C@H](C)[C@@H](CN(C)CC2CC2)Oc2ccc(NS(=O)(=O)c3cn(C)cn3)cc2CC1=O | 9.55%
15 | C=CS(=O)c1sc(Cl)c(N2CCOCC2)c1[N+](=O)[O-] (centres undefined) | 99.9% (active)
16 | CCOc1cc(C(=O)OCC(=O)Nc2cccc(C)c2)ccc1OCC(=O)N1CCOCC1 | 7.48%
17 | CNC(=S)N/N=C/c1ccc(N2CCOCC2)s1 | 8.01%
18 | S=C(NCCCc1cnc[nH]1)NCCCN(Cc1ccc(Cl)c(Cl)c1)c1ccc(Br)cn1 | 17%
19 | COCCNC(=S)N(Cc1cccnc1)Cc1ccc(OC)c(OC)c1 | 53.5% (active)
20 | COc1ccc(CCNS(=O)(=O)c2ccc(Cl)s2)cc1OC | 40.9% (active)
21 | C[C@@H]1CN([C@H](C)CO)C(=O)c2cccc(NC(=O)CCCCCC(=O)Nc3ccccc3N)c2O[C@H]1CN(C)CC1CCCCC1 | -3.22%
22 | COc1ccc(CCNC(=O)C(=O)NCc2ccccc2C)cc1OC | 30.4%
23 | Cc1ccc(S(=O)(=O)Nc2ccc3c(c2)C(=O)N([C@@H](C)CO)C[C@@H](C)[C@@H](CN(C)S(=O)(=O)c2ccc(C)cc2)O3)cc1 | -10.5%
24 | CCOC(=O)c1c(NC(=O)C2CCN(S(=O)(=O)c3ccc(Cl)cc3)CC2)sc2c1CCCC2 | -4.47%
25 | COc1ccc(S(=O)(=O)N(C)CC(=O)Nc2ccc3c(c2)OCCO3)cc1OC | 79.4% (active)
26 | CCCNC(=O)N1CC2(CN(C(=O)C3CCCCC3)C2)c2c([nH]c3cc(OC)ccc23)[C@@H]1CO | 13.6%
27 | NS(=O)(=O)c1ccc(CNC(=O)c2cc(S(=O)(=O)N3CCOCC3)ccc2N2CCCC2)cc1 | 46.1% (active)

Row | Compound | activation
28 | O=C(COC(=O)c1ncc(Cl)c(Cl)c1Cl)NC1CCS(=O)(=O)C1 (centres undefined) | 53.1% (active)
29 | O=C(Nc1ccc(C(F)(F)F)cc1)N1[C@@H]2CNC[C@H]1C2c1ccc(-c2ccncc2)cc1 (some centres undefined) | 3.37% and 12.2%
30 | COc1ccc(/C=C/C(=O)Nc2ccc(C34CC5CC(CC(O)(C5)C3)C4)cc2)cc1OC | 11.4%
31 | C[C@@H]1CN([C@H](C)CO)C(=O)c2cc(NS(=O)(=O)c3cccs3)ccc2O[C@@H](C)CCCCO[C@@H]1CN(C)C(=O)c1ccncc1 | -1.55%
32 | CCC(=O)N1C[C@H](C)[C@H](OC)CN(C)C(=O)c2ccc(NC(=O)Nc3ccc(Cl)cc3)cc2OC[C@H]1C | -31.9%
33 | COCCCNC(=O)CNC(=O)c1nn(-c2ccc(OC)cc2)c(=O)c2ccccc12 | 5.37%
34 | C=CCNc1nc(N)c([N+](=O)[O-])c(NC2CCCCC2)n1 | 20.2%
35 | COc1ccc(/C=C/C(=O)Nc2ccc3c(c2)OCCO3)cc1OC | 53.8% (active)
36 | C[C@@H]1CN([C@@H](C)CO)C(=O)c2cc(NC(=O)Nc3ccccc3)ccc2O[C@H]1CN(C)S(=O)(=O)c1ccccc1 | 6.36%
37 | Cc1nc2ccccc2nc(=O)c1NNc1ccc([N+](=O)[O-])cc1 | -4.75%
38 | CCCc1cc(=O)oc2c(C)c(OCC(=O)NCc3ccccn3)ccc12 | 11.9%
39 | COc1cccc2cc(C(=O)NCc3ccc(C)cc3)c(=N)oc12 | 12.3%
40 | C=CCSc1nc2c(c(=O)[nH]1)C(C(C)C)C(C#N)=C(N)O2 (centres undefined) | 71.8% (active)
41 | O=C(O)c1ccc(-n2nc(-c3ccccc3)c3ccccc3c2=O)cc1 | 65.3% (active)
42 | O=C(Nc1ccc(F)cc1)N1CC(=O)N2[C@H](CO)[C@H](c3ccc(C#Cc4ccccc4)cc3)[C@H]2C1 | -21.6%
43 | O=C(CN1CCC(NC(=O)C2CC2)CC1)Nc1ccccc1[N+](=O)[O-] | 96.7% (active)
44 | C[C@H](CO)N1C[C@H](C)[C@@H](CN(C)C(=O)Cc2ccncc2)Oc2ncc(C#CCN(C)C)cc2C1=O | 36.3%
45 | C[C@@H]1CCCCO[C@@H](CN(C)Cc2ccc(C(=O)Nc3ccccc3N)cc2)[C@H](C)CN([C@H](C)CO)C(=O)c2cc(N(C)C)ccc2O1 | 4.89%
46 | CCCCCc1c(Cc2ccccc2)ncn1CCc1ccccc1OC | 70% (active)
47 | CCOc1ccc(CCNC(=O)COC(=O)c2c(OC)cccc2OC)cc1OCC | 19.6%
48 | C=CCn1cc(Cl)cc(C(=O)Nc2ccccc2)c1=O | 98.4% (active)
49 | CC(=O)Nc1ccc2c(c1)C(=O)N(C)[C@H]1CC[C@H](CC(=O)NCc3ccccc3Cl)O[C@H]1CO2 | -3.1%
50 | CCOC(=O)Cn1c(=O)n(Cc2ccc(OC)cc2)c(=O)c2cccnc21 | 46.4% (active)
51 | CCOC(=O)C1(Cc2cccc(OC)c2)CCN(C(C)COC)CC1 (centres undefined) | 5.01%
52 | CN1C(=O)c2cc(NC(=O)c3ccno3)ccc2OC[C@H]2O[C@@H](CC(=O)NCC(F)(F)F)CC[C@@H]21 | 19.2%
53 | O=C(Nc1ccc(C(F)(F)F)cc1)N[C@@H]1CC[C@H](CC(=O)N2CCCCC2)O[C@H]1CO | -5.98%
54 | Cc1nc(N2[C@H](CO)[C@H](c3ccccc3)[C@H]2CNCC2CCC2)sc1C | 2.74%

Row | Compound | activation
55 | CCOc1ccc(/C=N/NC(=O)CSc2ccccn2)cc1O | 47.7% (active)
56 | COc1ccccc1CNC(=O)CCCn1c(=O)c2ccccc2n(CC(=O)NC2CCCC2)c1=O | -9.86%
57 | CCCCOC(=O)c1ccc(NC(c2ccc(C)cc2)P(=O)(OC)OC)cc1 (centres undefined) | -63.4%
58 | C[C@@H]1CCCCO[C@@H](CN(C)S(=O)(=O)c2cn(C)cn2)[C@H](C)CN([C@@H](C)CO)C(=O)c2cc(NC(=O)Nc3ccccc3)ccc2O1 | 20.9%
59 | C/C=C/c1ccc(C2[C@H]3CNC[C@@H]2N3CC2CCOCC2)cc1 (some centres undefined) | 8.12%
60 | CCCCCCCCCCOC(=O)Cn1c(COc2ccc(C)cc2)[n+](C)c2ccccc21 | 193% (active)
61 | COCc1ccc(CN2CCC(Oc3ccc(C(=O)NCc4ccccn4)cc3)CC2)o1 | 2.23%
62 | COc1ccc2c3c([nH]c2c1)[C@@H](CO)N(Cc1ccc2c(c1)OCO2)CC31CN(C(=O)Nc2c(C)noc2C)C1 | 8.95%
63 | C[C@H](CO)N1C[C@H](C)[C@@H](CN(C)C(=O)C2CCCCC2)OCCCC[C@H](C)Oc2ccc(N(C)C)cc2C1=O | -2.98%
64 | C[C@@H]1CN([C@@H](C)CO)C(=O)c2cc(/C=C/c3ccccc3)cnc2O[C@H]1CN(C)C(=O)C1CCC1 | -16.6%
65 | COCC#Cc1cnc2c(c1)C(=O)N([C@H](C)CO)C[C@H](C)[C@H](CN(C)C(=O)Cc1cccnc1)O2 | 27.8%
66 | C[C@H](CO)N1C[C@H](C)[C@@H](CN(C)S(=O)(=O)c2cccc(F)c2)Oc2ncc(-c3cccc(F)c3)cc2C1=O | 3.46%
67 | Cc1ccc(CSc2nc3[nH]ncc3c(=O)[nH]2)cc1 | 23.2%
68 | COc1ccc(CN(C)Cc2nc3cc(OC)c(OC)cc3c(=O)[nH]2)c(OC)c1 | -31.6%
69 | CO[C@@H]1CN(C)C(=O)c2ccc(NC(=O)Nc3ccccc3)cc2OC[C@@H](C)N(C(=O)Nc2c(C)noc2C)C[C@@H]1C | -0.32%
70 | O=C1c2oc3ccccc3c(=O)c2C(c2cccc(O)c2)N1c1ccccn1 (centres undefined) | -8.86%
71 | COc1cccc(S(=O)(=O)N2[C@@H]3CNC[C@H]2C3c2ccc(-c3cccc(C(=O)N(C)C)c3)cc2)c1 (some centres undefined) | 11.3% and 0.645%
72 | CO[C@H]1CN(C)C(=O)c2ccc(NC(=O)C3CCCC3)cc2OC[C@H](C)N(C(=O)CC2CC2)C[C@@H]1C | 8.95%
73 | CN(C)C(=O)[C@@H]1[C@@H](CO)[C@@H]2Cn3c(cccc3=O)[C@H]1N2C(=O)c1ccc(F)cc1 | 7.45%
74 | NC[C@H](Cc1ccccc1)NCCc1cc(C(F)(F)F)cc(C(F)(F)F)c1 | 143% (active)
75 | CN(C)CCCNC(=O)C[C@H]1CC[C@H]2[C@@H](COC[C@H](O)CN2CC2CCCCC2)O1 | 1.49%
76 | CC[C@@H]1CC2=C(C(=O)OC(C)(C)O2)[C@@H](CC)O1 | -0.455%
77 | COc1ccccc1S(=O)(=O)N[C@@H]1C=C[C@H](CC(=O)NCc2cccc(F)c2)O[C@H]1CO | 10.3%
78 | COc1cccc(CNC(=O)c2cc3c(c(-c4cccc(-c5ccc(C#N)cc5)c4)n2)[C@@H](CCO)N([S@](=O)C(C)(C)C)C3)c1 | 11.4%
79 | COc1ccccc1-c1noc(CSc2nc(C)cc(=O)[nH]2)n1 | 5.85%
